This is a sample that favours compounds with a hit; in the whole collection about 8.7% have one here.
Smad3 FoxH1 inh: inhibitors of human Smad3 transcription factor binding. TR-FRET Smad3/Dy647-FoxH1 peptide binding, europium anti-His. inhibition, % at 25 µM. actives 0.29% (n = 88,000). AID 630;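 active = compounds that reduce the energy-transfer binding signal between the protein and its labelled peptide by more than half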;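 note: 0% = Smad3 plus labelled peptide maximal FRET and 100% = peptide-only background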
Cav3 T inh: human Cav3.2 channel inhibition, primary screen; O95180; Cav3.2-expressing cells, Fluo-4 calcium fluorescence FDSS; hits give low values; B-score at 10 µM; actives 4% (n = 100,000);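 active = single-dose well whose peak fluorescence ratio is a statistical outlier from its plate by either plate-standardised score or position-corrected B-score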
hDAT+cocaine: human DAT dopamine uptake with cocaine, either direction; LLC-PK1 hDAT cells, [14C]-dopamine uptake with cocaine IC80; actives deviate in either direction; AID 449768; actives 1.3% (n = 110,000); Q01959; B-score at 10 µM;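 active = Z score or B-score, a plate-position-corrected score, falls beyond the plate's 99.7% confidence bounds, in either direction; inactive = both scores lie inside the 99.7% bounds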;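 note: scored against the spread of the other compound wells on the same plate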
TNAP act DEA: activates human TNAP at intermediate phosphate acceptor concentration | 64,000 tested, under 10 active | purified TNAP, CDP-star luminescence, 100 mM DEA, 30 min; hits give high values; scale: 0 levamisole-inhibited, 1 vehicle-only enzyme | P05186 | activation factor at 20 µM;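 active = activation factor of at least 2 at 20 µM, relative to controls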
Target sequence (P05186 whole entry, looked up): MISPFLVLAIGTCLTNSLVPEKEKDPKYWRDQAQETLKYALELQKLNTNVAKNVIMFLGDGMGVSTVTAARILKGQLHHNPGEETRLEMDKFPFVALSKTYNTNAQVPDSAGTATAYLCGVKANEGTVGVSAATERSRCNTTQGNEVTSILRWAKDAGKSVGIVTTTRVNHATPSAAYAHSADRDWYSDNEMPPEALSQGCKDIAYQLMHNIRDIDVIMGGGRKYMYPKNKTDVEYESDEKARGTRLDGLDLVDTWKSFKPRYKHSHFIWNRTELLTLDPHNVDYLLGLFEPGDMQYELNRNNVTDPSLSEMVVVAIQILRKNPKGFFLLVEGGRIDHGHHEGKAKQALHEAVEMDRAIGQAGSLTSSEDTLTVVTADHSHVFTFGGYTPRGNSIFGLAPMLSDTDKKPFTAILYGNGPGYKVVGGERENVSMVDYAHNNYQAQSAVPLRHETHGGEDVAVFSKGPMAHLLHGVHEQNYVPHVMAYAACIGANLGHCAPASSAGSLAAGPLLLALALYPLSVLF
PostGolgi ctrl: inhibits growth of the yeast control strain; efflux-deficient yeast background strain, growth absorbance A615, 16 h; inhibition, % at 10 µM; actives 5% (n = 98,000); AID 738
PostGolgi yeast: growth inhibition of a yeast mutant, post-Golgi transport screen. actives 0.9% (n = 98,000). post-Golgi transport phenotypic cell assay. inhibition, % at 10 µM. AID 739;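 note: yeast cells grown in 1536-well plates; yeast grown about 18 h at 30C before absorbance read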
Numbers without * were called inactive; x = no result shown. Cut-off read from the data, not from the text of the source, unless noted: active = inhibition above about 30%; inactive = the rest.

SMILES	Smad3 FoxH1 inh	Cav3 T inh	hDAT+cocaine	TNAP act DEA	PostGolgi ctrl	PostGolgi yeast
O=C(CN(c1ccc(Cl)cc1)S(=O)(=O)c1ccccc1)N1CCN(c2ccccc2)CC1	3.3	-8.15*	-0.0918	x	20.6	2.8
COC(=O)c1ccccc1NC(=S)NC(=O)COc1ccccc1Cl	x	x	x	x	31.4*	-1.4
COc1ccc(C(c2nnnn2Cc2ccccc2)N2CCN(c3nc4ccccc4s3)CC2)cc1OC (stereo not given)	8.7	-3.3	2.41	x	x	x
COC(=O)C1=C(C)OC(N)=C(C#N)C1c1c(C)nn(-c2ccccc2)c1Cl (stereo not given)	-0.9	-5.13*	2.43	0.9	29.5	0.0
O=C(Nc1ccc2c(c1)nc1n2CCOC1)c1ccco1	-4.3	-0.296	-0.507	1	-2.9	-4.4
O=C(CSc1nn(-c2ccc(F)cc2)c(=S)s1)N1CCN(C(=O)c2ccco2)CC1	1.7	-0.886	-0.854	1	20.8	4.9
Cn1ccnc1SCC(=O)Nc1ccccc1	8.9	0.0307	-0.814	x	x	x
CCc1ccc(C(=O)N2CCN(c3ccc(F)cc3)CC2)s1	7.5	-1.79	2.01*	1	8.7	1.6
O=C(Nc1ccccc1)Nc1ccc(S(=O)(=O)N2CCCCC2)cc1	8.7	-2.45	0.91	1.1	30.2*	-9.9
CCCCn1nnc(NC(=O)c2ccc(-c3cccc(Cl)c3)o2)n1	-3.0	-4.89*	1.42	x	6.7	-3.3
Cc1onc(-c2ccccc2Cl)c1C(=O)Oc1cc(N)n(S(=O)(=O)c2ccc(F)cc2)n1	-7.7	-0.565	0.288	1.1	19.1	2.5
COc1cc(/C=c2\sc3n(c2=O)C(c2ccccc2)C(c2ccccc2)=NN=3)ccc1O (stereo not given)	-0.5	-2.75	x	x	32.7*	1.1
Clc1cccc(NCc2nnc(SCc3ccccc3Cl)o2)c1	x	x	x	x	39.9*	5.7
CCOC(=O)C1CCCN(CC(=O)Nc2c(C(=O)OC)[nH]c3ccc(C)cc23)C1 (stereo not given)	-0.9	-1.03	1.94	0.9	19.0	5.3
CON1C(=O)C(=O)N(OC)C(C)(C)C1C (stereo not given)	x	-2.74	-0.826	x	31.0*	5.3
Cc1ccc(S(=O)(=O)/N=C(\N)Nc2nc(C)c3ccc(C)cc3n2)cc1	x	-1.7	0.241	x	24.5	-3.3
COc1ccc(Oc2coc3c(CN4CCOCC4)c(O)ccc3c2=O)cc1	-12.7	0.000119	-7.38*	x	1.8	-3.0
CCn1c2ccccc2c2cc(NC(=O)CSc3nnc(-c4ccccc4OC)n3N)ccc21	6.5	-3.18	2.78*	0.9	6.2	1.4
CCOC(=O)c1c(NC(=O)C2C3CCC(O3)C2C(=O)O)sc(C)c1-c1ccc(F)cc1 (stereo not given)	x	x	-0.754	x	8.0	-4.7
COc1cccc(N2CCN(c3ncnc4c3[nH]c3ccc(F)cc34)CC2C)c1 (stereo not given)	3.3	-6.11*	0.94	0.9	96.1*	66.0*
CCCCn1c(Oc2ccc(C(=O)OC)cc2)nc2c1c(=O)n(C)c(=O)n2C	5.2	-1.34	1.07	0.9	x	x
CCOC(=O)Cc1csc(NS(=O)(=O)c2ccc3c4c(cccc24)C(=O)N3CC)n1	-8.2	0.38	-0.265	0.9	15.9	-10.9
CCC1C(=O)Nc2nc(-c3ccccc3)c(-c3ccccc3)n2N=C1C (stereo not given)	0.6	-3.02	0.192	x	42.2*	-2.3
C#CCn1c(S(=O)(=O)Cc2ccccc2Cl)nc(-c2ccccc2)c1-c1ccccc1	x	-7.21*	-0.363	x	12.1	14.7
O=C1CC(SCc2nc3ccccc3[nH]2)C(=O)N1c1ccc(F)c(Cl)c1 (stereo not given)	-7.7	-1.79	-0.507	x	2.7	-1.9
SMILES	Smad3 FoxH1 inh	Cav3 T inh	hDAT+cocaine	TNAP act DEA	PostGolgi ctrl	PostGolgi yeast
COc1ccccc1Cc1nnnn1CC(=O)O	-15.7	0.092	0.0212	x	0.3	-3.4
Cc1nnc(NC(=O)CSc2nnc(Cc3cccn3C)n2CCc2ccccc2)s1	6.3	0.381	0.362	1	2.3	0.0
Cc1ccc(S(=O)(=O)N2CCN(CC(=O)NC3CCCc4ccccc43)CC2)c(C)c1 (stereo not given)	x	-2.44	1.32	x	32.7*	0.3
CC(CC(=O)O)(CC(=O)O)c1ccccc1	10.2	x	x	x	x	x
C=CCSc1nc2c(sc3nc(C)cc(C)c32)c(=O)[nH]1	x	-0.393	1.31	x	28.5	-6.2
O/N=C/c1cc(Br)ccc1OCc1ccc(F)cc1	x	-4.63*	1.32	x	x	x
Cn1c(-c2c(N)n(CCc3ccccc3)c3nc4ccccc4nc23)nc2ccccc21	15.9	-3.63	0.668	x	78.2*	88.2*
Cc1ccc(C)c(NC(=O)c2nnn(Cc3ccccc3C)c2N)c1	5.4	-3.69	0.754	1	33.5*	-3.7
CC(=O)N(Cc1c(C)nn(-c2ccccc2)c1Cl)c1ccc(Cl)cc1	x	-8.32*	1.96	x	35.0*	15.4
CN1CCN(c2cc(=O)n(Cc3ccc(F)cc3)c(=O)[nH]2)CC1	9.0	1.62	-0.413	x	1.9	-0.9
COCCNC(=O)CS(=O)Cc1nc(-c2ccc(OC)cc2)oc1C (stereo not given)	-3.1	0.781	-1.05	0.9	-1.9	6.0
O=C(N=NC(=O)c1ccc2c(O)n(C3CCCCC3)c(O)c2c1)c1cccnc1	x	0.999	-0.249	x	-4.8	1.4
Cc1nn(Cc2ccc(Cl)cc2)c(C)c1NC(=O)c1cc(-c2ccco2)on1	2.1	x	x	0.9	9.5	-3.8
O=C(CSc1nnc(NC(=O)C2CCC2)s1)Nc1ccc(N2CCOCC2)cc1	8.4	0.898	-0.0497	0.8	-2.7	16.1
S=c1[nH]nc(COc2ccc3ccccc3c2)o1	3.3	-1.09	0.0666	x	x	x
Cc1sc(NC(=O)c2ccco2)c(C(c2cccnc2)N2CCCC2)c1C (stereo not given)	3.1	-0.818	0.736	x	38.8*	-0.1
CC1(O)C(=O)C=C2C=C(c3ccsc3)OC=C2C1=O (stereo not given)	x	0.45	-0.739	x	x	x
COC(=O)C1=C(C)N(Cc2ccco2)C(=O)N[C@@H]1c1ccco1	x	-1.17	0.025	x	x	x
N#Cc1cc2c(nc1SCc1ccc(Cl)cc1)CCCC2	1.1	-0.96	-0.257	x	x	x
COCCNC(=O)C(c1ccc(F)cc1)N(CCOC)C(=O)CCC(=O)Nc1nccs1 (stereo not given)	1.1	x	-1.12	1	-3.2	-5.5
CCCn1nnc(NC(=O)c2cccc(Cl)c2)n1	-1.8	0.713	0.221	x	7.7	-1.6
CCOc1ccc(S(=O)(=O)n2cc(-c3ccc(F)cc3)c(N)n2)cc1	3.9	-0.0701	-0.0806	x	11.8	-5.7
Cc1ccc(O)c(N=CC2=C(O)c3ccccc3C2=O)c1	29.8	-0.0214	-0.317	0.8	31.6*	1.4
COc1ccc(S(=O)(=O)N2Cc3ccccc3CC2C(=O)Nc2nccs2)cc1OC (stereo not given)	4.5	-0.62	-0.463	1	5.1	1.9
Cc1ccc(NC(=O)CN(C)S(=O)(=O)c2cccc3nsnc23)cc1Cl	-10.2	-7.16*	0.00649	0.8	17.3	-1.3
COC(=O)C1=C(C)NC2=C(C(=O)CC(C)(C)C2)C1c1cn(Cc2ccc(Br)cc2)nc1-c1ccccc1 (stereo not given)	x	-4.73*	0.816	x	8.0	-3.5
COc1cc(C2Sc3ccccc3NC3=C2C(=O)OC3)cc(OC)c1OC (stereo not given)	0.0	-0.0585	-0.527	x	x	x

Assay outcomes as filed in PubChem.
